Results on 11 compounds are retold here after ChEMBL document CHEMBL3988442, “University of Dundee, Small-Polar-MMV Screening Library” (2021).

For some of these results: Entries with a potency or affinity are not part of this list.

What all share (parameters): scale not given: direction of the effect not stated beside the values
The target in experiment [1] is Protein translocase subunit SecA (Escherichia coli (strain K12)) (UniProt P10408). Briefly: Assay to Identify E. coli SecA ATPase Inhibitors. Type of experiment: functional. To be noted: 30 µM.
The target of experiment [2] is T1, Ubiquitin-activating enzyme e1, putative (Leishmania donovani (strain BPK282A1)) (UniProt E9BSI1).
T1 sequence (whole entry): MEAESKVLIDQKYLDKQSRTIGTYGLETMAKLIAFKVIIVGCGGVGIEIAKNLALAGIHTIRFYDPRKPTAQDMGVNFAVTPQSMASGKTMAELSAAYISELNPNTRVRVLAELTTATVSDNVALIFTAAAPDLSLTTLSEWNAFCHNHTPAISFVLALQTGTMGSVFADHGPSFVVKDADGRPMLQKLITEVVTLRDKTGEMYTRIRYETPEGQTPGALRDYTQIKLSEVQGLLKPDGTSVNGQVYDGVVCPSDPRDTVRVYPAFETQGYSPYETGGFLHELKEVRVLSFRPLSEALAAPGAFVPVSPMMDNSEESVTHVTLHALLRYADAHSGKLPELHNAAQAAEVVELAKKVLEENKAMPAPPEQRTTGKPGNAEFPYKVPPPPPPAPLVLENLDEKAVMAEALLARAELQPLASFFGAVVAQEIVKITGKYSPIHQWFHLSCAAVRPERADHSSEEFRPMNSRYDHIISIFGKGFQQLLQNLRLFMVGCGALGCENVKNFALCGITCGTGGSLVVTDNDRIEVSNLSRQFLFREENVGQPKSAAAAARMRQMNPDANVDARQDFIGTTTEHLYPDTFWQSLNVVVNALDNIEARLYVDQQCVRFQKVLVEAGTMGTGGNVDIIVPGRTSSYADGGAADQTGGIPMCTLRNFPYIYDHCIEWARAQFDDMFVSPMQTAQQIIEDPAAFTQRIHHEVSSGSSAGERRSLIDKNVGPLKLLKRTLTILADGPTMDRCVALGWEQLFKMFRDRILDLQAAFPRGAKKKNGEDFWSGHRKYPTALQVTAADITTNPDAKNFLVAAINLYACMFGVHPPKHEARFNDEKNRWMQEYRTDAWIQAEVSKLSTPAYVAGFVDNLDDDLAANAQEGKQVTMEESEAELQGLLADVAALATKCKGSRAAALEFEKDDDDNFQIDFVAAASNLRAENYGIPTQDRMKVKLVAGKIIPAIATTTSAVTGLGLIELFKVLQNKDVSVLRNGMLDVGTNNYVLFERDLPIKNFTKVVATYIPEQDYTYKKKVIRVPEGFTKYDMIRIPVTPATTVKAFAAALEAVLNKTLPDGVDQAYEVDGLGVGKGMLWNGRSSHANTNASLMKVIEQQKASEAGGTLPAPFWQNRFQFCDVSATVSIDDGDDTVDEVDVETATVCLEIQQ
Briefly: Leishmania donovani Ubiquitin Activating Enzyme (LdE1). It is filed as functional. To be noted: 30 µM.

Experiment [3] has as its target AMP-activated protein kinase, AMPK (Homo sapiens) (UniProt P54646+O43741+P54619+Q9UGJ0+Q9Y478+Q13131+Q9UGI9). Briefly: AMP-dependent Kinase enzyme assay. An in vitro enzyme assay that detects ADP turnover that is directly proportional to AMPK activity. This uses naive AMPK that is activated during the assay with MK-8722. To be noted: 30 µM. It is filed as functional.

Experiment [4] addresses Sialic acid-binding Ig-like lectin 9 (Homo sapiens) (UniProt Q9Y336). Kind of experiment: Hs-Siglec9 ALPHAscreen SOP 20170721. To be noted: 10 µM. For orientation: In Alpha technology, singlet oxygen from a donor bead excites a nearby acceptor bead.
For a further experiment, the system named is Trypanosoma cruzi. Kind of experiment: Trypanosoma cruzi phosphomannomutase and mannose-1-phosphate guanylyltransferase assay. It is filed as functional. To be noted: 10 µM.
Experiment [5] has as its target T2, Arginase-2, mitochondrial (Homo sapiens) (UniProt P78540).
T2 sequence (whole entry): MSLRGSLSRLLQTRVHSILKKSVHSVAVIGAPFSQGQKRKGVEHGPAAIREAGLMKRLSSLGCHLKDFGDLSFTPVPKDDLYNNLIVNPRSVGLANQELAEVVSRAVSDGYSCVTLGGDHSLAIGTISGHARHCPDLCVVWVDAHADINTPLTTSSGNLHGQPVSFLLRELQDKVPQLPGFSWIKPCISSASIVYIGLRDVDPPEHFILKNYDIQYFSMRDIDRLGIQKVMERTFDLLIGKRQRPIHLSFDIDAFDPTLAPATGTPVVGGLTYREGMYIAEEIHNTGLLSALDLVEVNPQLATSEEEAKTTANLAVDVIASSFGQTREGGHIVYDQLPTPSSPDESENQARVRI
Briefly: in vitro enzyme assay to detect the production of urea directly proportional to the activity of Arginase II. Also: in the data most compounds retested in dose-response had high values. Type of experiment: functional. To be noted: 33.3 µM.

The target of experiment [6] is T3, Proteasome subunit beta (Trypanosoma cruzi) (UniProt O96673).
T3 sequence (whole entry): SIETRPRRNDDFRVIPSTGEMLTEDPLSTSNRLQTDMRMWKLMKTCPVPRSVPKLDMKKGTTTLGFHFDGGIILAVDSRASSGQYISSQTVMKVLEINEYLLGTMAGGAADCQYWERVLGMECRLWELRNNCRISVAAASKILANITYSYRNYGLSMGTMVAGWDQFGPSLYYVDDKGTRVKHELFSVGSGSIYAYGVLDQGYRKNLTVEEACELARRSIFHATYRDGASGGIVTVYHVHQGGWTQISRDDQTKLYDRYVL
Briefly: Trypanosoma cruzi proteasome chymotrypsin-like activity (TcProtChymo) assay. Also: in the data most compounds retested in dose-response had high values. Type of experiment: functional. To be noted: 9.37 µM.

A further experiment is filed under the species Homo sapiens. Kind of experiment: To identify inhibition of the IFN signalling (Jak-Stat) pathway via expression of an eGFP reporter gene under the control of an IFN-stimulated response element (ISRE) containing MxA promoter. Type of experiment: functional. To be noted: 30 µM. (Reporter assays use an easily measured gene product as a stand-in for the process of interest.)

Experiment [7] addresses T4, Tyrosyl-tRNA synthetase, putative (Trypanosoma cruzi (strain CL Brener)) (UniProt Q4DSP6).
T4 sequence (whole entry): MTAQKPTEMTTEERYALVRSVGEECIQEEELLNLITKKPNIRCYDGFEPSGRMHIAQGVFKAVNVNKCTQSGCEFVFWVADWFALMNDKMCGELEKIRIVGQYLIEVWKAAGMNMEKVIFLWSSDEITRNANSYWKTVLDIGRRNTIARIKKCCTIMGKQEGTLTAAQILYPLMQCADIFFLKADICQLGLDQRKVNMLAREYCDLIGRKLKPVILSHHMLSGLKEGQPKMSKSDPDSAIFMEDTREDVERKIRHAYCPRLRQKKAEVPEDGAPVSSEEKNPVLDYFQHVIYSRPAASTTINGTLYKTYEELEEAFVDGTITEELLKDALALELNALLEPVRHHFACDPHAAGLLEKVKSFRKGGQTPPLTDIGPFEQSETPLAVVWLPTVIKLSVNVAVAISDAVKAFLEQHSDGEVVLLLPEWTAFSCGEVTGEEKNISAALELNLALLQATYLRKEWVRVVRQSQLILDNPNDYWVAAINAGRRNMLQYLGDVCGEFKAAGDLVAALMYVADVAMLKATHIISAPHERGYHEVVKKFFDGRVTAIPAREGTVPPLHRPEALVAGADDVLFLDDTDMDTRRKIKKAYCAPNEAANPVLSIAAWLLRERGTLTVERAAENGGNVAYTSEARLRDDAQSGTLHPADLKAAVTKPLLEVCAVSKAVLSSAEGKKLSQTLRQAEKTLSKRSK
Kind of experiment: Trypanosoma cruzi tyrosyl tRNA synthetase (TcYRS) _High Tyrosine SOP. Also: in the data most compounds retested in dose-response had high values. Type of experiment: functional. To be noted: 30 µM.

The target in experiment [8] is T4, Tyrosyl-tRNA synthetase, putative (Trypanosoma cruzi (strain CL Brener)). Kind of experiment: Trypanosoma cruzi tyrosyl tRNA synthetase (TcYRS) SOP. Type of experiment: functional. To be noted: 30 µM.
The target of experiment [9] is Chromo domain-containing protein 1 (Saccharomyces cerevisiae (strain ATCC 204508 / S288c) (Baker's yeast)) (UniProt P32657). Briefly: ScCHD-1 Enzyme Inhibition Assay. Also: in the data most compounds retested in dose-response had high values. Type of experiment: functional. To be noted: 30 µM.
Chain of Chromo domain-containing protein 1 (Saccharomyces cerevisiae (strain ATCC 204508 / S288c) (Baker's yeast)) (P32657 whole entry, the tested form may be a part): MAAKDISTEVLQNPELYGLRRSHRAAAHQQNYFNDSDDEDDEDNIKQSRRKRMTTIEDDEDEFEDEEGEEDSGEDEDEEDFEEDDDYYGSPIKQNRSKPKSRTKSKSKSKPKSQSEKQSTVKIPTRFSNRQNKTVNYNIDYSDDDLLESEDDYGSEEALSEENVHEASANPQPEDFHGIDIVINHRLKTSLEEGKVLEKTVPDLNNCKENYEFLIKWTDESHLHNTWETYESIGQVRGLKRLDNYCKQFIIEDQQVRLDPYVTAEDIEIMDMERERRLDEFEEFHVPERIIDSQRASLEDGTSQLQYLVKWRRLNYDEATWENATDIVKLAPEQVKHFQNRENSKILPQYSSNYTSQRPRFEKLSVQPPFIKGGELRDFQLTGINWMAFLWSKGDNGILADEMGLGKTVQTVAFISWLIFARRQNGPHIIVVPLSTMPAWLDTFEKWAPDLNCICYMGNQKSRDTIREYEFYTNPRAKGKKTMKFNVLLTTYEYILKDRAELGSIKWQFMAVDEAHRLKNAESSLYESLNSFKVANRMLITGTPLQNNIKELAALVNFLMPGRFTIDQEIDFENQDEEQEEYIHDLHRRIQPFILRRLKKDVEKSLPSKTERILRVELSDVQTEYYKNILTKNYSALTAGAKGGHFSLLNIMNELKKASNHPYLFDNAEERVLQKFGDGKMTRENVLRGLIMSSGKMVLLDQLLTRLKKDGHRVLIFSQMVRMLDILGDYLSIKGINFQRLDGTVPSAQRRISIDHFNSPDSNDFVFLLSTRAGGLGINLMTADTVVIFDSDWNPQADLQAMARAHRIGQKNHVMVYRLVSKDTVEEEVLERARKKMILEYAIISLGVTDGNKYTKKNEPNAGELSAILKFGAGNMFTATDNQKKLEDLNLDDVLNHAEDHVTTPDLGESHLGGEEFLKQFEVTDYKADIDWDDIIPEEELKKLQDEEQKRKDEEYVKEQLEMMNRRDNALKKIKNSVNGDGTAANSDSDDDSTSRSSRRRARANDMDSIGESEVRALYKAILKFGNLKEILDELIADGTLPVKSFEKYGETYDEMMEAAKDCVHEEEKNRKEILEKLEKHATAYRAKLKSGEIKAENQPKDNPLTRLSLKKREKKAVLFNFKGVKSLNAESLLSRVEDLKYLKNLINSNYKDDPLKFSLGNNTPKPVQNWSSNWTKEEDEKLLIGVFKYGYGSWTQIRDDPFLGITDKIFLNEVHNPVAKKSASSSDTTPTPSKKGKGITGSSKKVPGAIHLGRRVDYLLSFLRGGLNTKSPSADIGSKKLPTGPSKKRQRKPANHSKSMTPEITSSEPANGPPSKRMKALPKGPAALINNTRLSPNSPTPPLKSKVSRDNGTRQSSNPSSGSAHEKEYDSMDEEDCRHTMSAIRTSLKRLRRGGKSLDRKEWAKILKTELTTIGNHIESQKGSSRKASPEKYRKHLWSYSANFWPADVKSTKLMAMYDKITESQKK

Chain of Sialic acid-binding Ig-like lectin 9 (Homo sapiens) (Q9Y336 whole entry): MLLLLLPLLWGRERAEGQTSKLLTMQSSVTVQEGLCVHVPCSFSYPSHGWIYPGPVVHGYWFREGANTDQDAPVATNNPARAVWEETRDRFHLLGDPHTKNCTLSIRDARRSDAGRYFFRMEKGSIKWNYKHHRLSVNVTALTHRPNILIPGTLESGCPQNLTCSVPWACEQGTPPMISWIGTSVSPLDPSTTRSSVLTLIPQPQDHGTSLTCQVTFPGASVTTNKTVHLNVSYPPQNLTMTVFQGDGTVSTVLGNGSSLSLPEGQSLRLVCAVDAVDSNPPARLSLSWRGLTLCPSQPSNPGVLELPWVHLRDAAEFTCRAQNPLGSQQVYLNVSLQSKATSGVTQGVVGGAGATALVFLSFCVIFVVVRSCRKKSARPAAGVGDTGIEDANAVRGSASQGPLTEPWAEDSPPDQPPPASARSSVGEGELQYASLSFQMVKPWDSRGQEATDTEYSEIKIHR
Chain of Protein translocase subunit SecA (Escherichia coli (strain K12)) (P10408 whole entry): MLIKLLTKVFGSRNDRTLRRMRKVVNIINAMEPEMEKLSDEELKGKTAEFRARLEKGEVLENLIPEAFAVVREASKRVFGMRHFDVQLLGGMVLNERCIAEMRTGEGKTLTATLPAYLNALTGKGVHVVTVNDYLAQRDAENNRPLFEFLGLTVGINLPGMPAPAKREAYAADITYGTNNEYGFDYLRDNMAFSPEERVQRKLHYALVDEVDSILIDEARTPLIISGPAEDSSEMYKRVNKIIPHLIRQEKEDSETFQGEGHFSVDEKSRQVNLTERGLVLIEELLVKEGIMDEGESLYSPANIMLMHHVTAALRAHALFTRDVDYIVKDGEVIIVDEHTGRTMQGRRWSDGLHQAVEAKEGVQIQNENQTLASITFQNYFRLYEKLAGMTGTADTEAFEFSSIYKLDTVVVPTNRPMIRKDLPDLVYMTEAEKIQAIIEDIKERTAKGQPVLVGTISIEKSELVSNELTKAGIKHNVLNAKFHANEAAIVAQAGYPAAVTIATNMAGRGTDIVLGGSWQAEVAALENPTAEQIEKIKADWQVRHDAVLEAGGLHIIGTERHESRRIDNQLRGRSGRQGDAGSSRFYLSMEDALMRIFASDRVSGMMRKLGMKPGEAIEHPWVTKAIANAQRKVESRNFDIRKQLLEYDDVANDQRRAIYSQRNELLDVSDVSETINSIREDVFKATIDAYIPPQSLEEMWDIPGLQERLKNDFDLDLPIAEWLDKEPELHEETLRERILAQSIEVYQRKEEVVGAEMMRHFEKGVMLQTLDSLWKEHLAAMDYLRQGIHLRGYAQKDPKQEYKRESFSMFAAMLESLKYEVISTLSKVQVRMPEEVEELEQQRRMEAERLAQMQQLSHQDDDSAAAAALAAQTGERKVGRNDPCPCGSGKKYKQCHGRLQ

Take `Cc1cc(C)nc(N2Cc3cnn(Cc4ccc(F)cc4)c3C2)n1`: the Percent Effect in [1] was -6.24%; in experiment [2], -2.67%; in experiment [3], 1.55%; in experiment [4] it was -0.223%; in the experiment on Trypanosoma cruzi it was -7.5%; in [5] it was -2.6%. For the same compound, the Percent Effect in experiment [6] was 10.6%; in the experiment filed under Homo sapiens it was 33.6%; in [7], -6.01%; in experiment [8], -6.17%; in experiment [9] it was -5.39%.
For the compound `Cc1nnc(C(C)NCC2(c3c(F)cccc3F)CCCC2)o1` (stereo unspecified), the Percent Effect is -2.54% in [1]; -2.7% in experiment [2]; -3.85% in [3]; 0.273% in experiment [4]; -0.965% in the experiment on Trypanosoma cruzi; 1.91% in experiment [5]. Moreover, the Percent Effect in experiment [6] is 7.93%; in the experiment listed under Homo sapiens, 14.7%; in [7] it was 0.529%; in [8], 9.76%; in [9], -3.86%.
Consider `CC(C(=O)N1CCCN(c2ccc(C#N)cc2)CC1)n1ccnc1` (stereo unspecified), for which the Percent Effect was -5.97% in experiment [1]; 15.8% in experiment [2]; -5.83% in [3]; -1.34% in experiment [4]; 3.01% in the experiment with Trypanosoma cruzi; 6.13% in [5]. Also, the Percent Effect in [6] was 8.52%; in the experiment listed under Homo sapiens, -7.67%; in experiment [7], 8.33%; in experiment [8], 19.5%; in [9], -17.9%.
Take `COc1cc(CN(C)C(=O)Cc2c(C)nn(C)c2C)ccc1OC(F)F`: the Percent Effect is 3.46% in experiment [1]; -9.72% in experiment [2]; -6.03% in experiment [3]; -7.7% in experiment [4]; -5.15% in the experiment with Trypanosoma cruzi; 3.09% in experiment [5]. Moreover, the Percent Effect stood at 20.2% in experiment [6]; 55.5% in the experiment listed under Homo sapiens; 5.26% in experiment [7]; 10.3% in experiment [8]; 0.343% in [9].
On to `COCc1ccc(CN2CCC(O)(Cn3ccc4ncccc43)CC2)o1`, for which the Percent Effect is -1.21% in [1]; 2.67% in [2]; -2.95% in experiment [3]; 1.83% in [4]; 5.51% with Trypanosoma cruzi; 0.233% in [5]. Also, the Percent Effect is 9.07% in experiment [6]; 7.16% in the experiment filed under Homo sapiens; 2.13% in experiment [7]; 3.85% in [8]; -6.45% in experiment [9].
`Cn1cc(CNCCn2cccn2)c(-c2cccnc2)n1`: the Percent Effect was -3.75% in [1]; 0% in experiment [2]; -3.89% in [3]; -4.32% in experiment [4]; -1.66% in the experiment on Trypanosoma cruzi; 0.744% in [5]. Further, the Percent Effect is 13.8% in [6]; -1.72% in the experiment listed under Homo sapiens; -1.07% in experiment [7]; 1.24% in experiment [8]; 2.43% in experiment [9].
Consider `CCc1ncncc1C(=O)N1CCCN(Cc2ccc(C)cc2)CC1`, for which the Percent Effect was -6.16% in experiment [1]; 2.63% in experiment [2]; 1.25% in experiment [3]; -3.26% in [4]; -6.44% in the experiment with Trypanosoma cruzi; -0.36% in [5]. Further, the Percent Effect in experiment [6] was 0.592%; in the experiment listed under Homo sapiens, 6.25%; in [7], -2.46%; in experiment [8] it was -13.6%; in experiment [9], 6.06%.
Turning to `Cc1ccoc1C(=O)NC1CCN(Cc2cccc3c2OCCO3)CC1`, the Percent Effect in experiment [1] is -5.22%; in [2] it was 16.5%; in [3], -78.8%; in experiment [4], 6.72%; in the experiment on Trypanosoma cruzi, 3.38%; in experiment [5], -5.38%. In addition, the Percent Effect in [6] was 13.9%; in the experiment filed under Homo sapiens it was 8.82%; in [7] it was 13.5%; in experiment [8] it was 25.3%; in [9] it was -24.5%.
Regarding `CC(C)c1cc(NC(=O)c2ccc(C(=O)NC(C)(C)C)cc2)[nH]n1`, the Percent Effect was -6.52% in experiment [1]; 23.4% in experiment [2]; 112% in experiment [3]; -4.38% in experiment [4]; -3% in the experiment with Trypanosoma cruzi; 0.712% in experiment [5]. For the same compound, the Percent Effect in [6] is 0.169%; in the experiment listed under Homo sapiens it was 53%; in experiment [7] it was 6.8%; in [8], 24.4%; in experiment [9], -4.07%.
As for `OC1(Cn2ccc3ccncc32)CCN(Cc2ccccn2)CC1`, the Percent Effect in [1] is 0.875%; in [2] it was 6.76%; in [3], 1.5%; in [4], 0.0823%; with Trypanosoma cruzi, -10.7%; in experiment [5], 2.55%. The Percent Effect in [6] is 8.42%; in the experiment listed under Homo sapiens, 17.6%; in experiment [7], -1.07%; in [8], 9.09%; in experiment [9], -2.25%.
With `Cc1ccc(CC(=O)N2CCCCC2c2nc(C)cs2)cn1` (stereo unspecified), the Percent Effect in experiment [1] was -3.56%; in experiment [2], 3.8%; in [3], 3.35%; in experiment [4], -2.77%; with Trypanosoma cruzi, -1.54%; in experiment [5], 4.52%. For the same compound, the Percent Effect in experiment [6] was 6.52%; in the experiment listed under Homo sapiens it was 4.76%; in experiment [7], -4.17%; in experiment [8], 7.59%; in experiment [9], -12.2%.
